Measurements from PubChem BioAssay (NCATS).
Where “and” joins values, the source holds several entries; their conditions need not be identical. Equal values may be shown once. Records with an inconclusive call do not appear. Values without a mark were called inactive. Calls of active or inactive are those of the source. Calls follow the shape of the dose curve; as a rule, active = well fitted inhibition curve with a large enough effect; inconclusive = small, poorly fitted or top-dose-only effect; inactive = flat fitted curve, though single readings scatter.

These compounds were tested on CRL-7250 (assay: Cytotoxic Profiling of Annotated Libraries Using Quantitative High-Throughput Screening (AID 1296008; also: nearly all actives have a fitted effect of over 60% in size)). Details: Five cell lines viability, CellTiter-Glo ATP luminescence, 48-72 h; max response: hits give low values.
How it was run: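 Compounds were pin-transferred onto cells and incubated 48 or 72 hr at 37 degree Celsius, 95% humidity. CellTiter-Glo was added, plates sat 10 min at room temperature, then ATP-coupled luminescence was imaged as the viability read-out.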
% is scaled to controls: 0 for no effect and ±100 for the full control effect; potency is read from the fitted curve at half-maximal effect.

Structure (SMILES)	max response	Potency	outcome
Cc1nc2ccc(CN(C)c3ccc(C(=O)N[C@@H](CCC(=O)O)C(=O)O)s3)cc2c(=O)[nH]1	-19.7%		
CC(C)c1ccc(Cn2ccc3c4c(N)nc(NC5CC5)nc4ccc32)cc1		3.32 µM (active)	
CCOC(=O)C1=C(C)NC2=C(C(=O)CC(C)(C)C2)C1c1ccc(-c2ccccc2)cc1 (centres undefined)		26.4 µM (active) and 10.3 µM (active)	
Cc1cc(Nc2nc(N[C@@H](C)c3ccc(F)cc3)c(C#N)cc2F)n[nH]1		16.6 µM (active) and 7.31 µM (active)	
O=C(NCCCNc1nc(Nc2cccc(NC(=O)N3CCCC3)c2)ncc1I)c1cccs1		5.9 µM (active)	
NC(=O)c1cccc2cn(-c3ccc([C@@H]4CCCNC4)cc3)nc12	-21.5% and 4.62%		
CCc1cc2c(cc1N1CCC(N3CCOCC3)CC1)C(C)(C)c1[nH]c3cc(C#N)ccc3c1C2=O	-36.8% and 0.704%		
C1Cc2[nH]nc(-c3nn[nH]n3)c2C1	-5.71% and 4.92%		
CC1(C)CCC(c2ccc(Cl)cc2)=C(CN2CCN(c3ccc(C(=O)NS(=O)(=O)c4ccc(N[C@H](CCN5CCOCC5)CSc5ccccc5)c(S(=O)(=O)C(F)(F)F)c4)cc3)CC2)C1	3.93%		
CC(C)c1cnn2c(NCc3ccccc3)cc(N[C@@H](CO)[C@H](O)CO)nc12		0.296 µM (active)	
COc1ccc2c(c1)CC[C@@H](CN(C)CC(=O)O)[C@H]2c1ccccc1	-2.88%		
Cc1ccc(S(=O)(=O)Nc2cc(Cl)ccc2C(=O)Nc2nc(-c3ccccc3)cs2)cc1	3.55%		
CCOc1cc2ncc(C#N)c(Nc3ccc(F)c(Cl)c3)c2cc1NC(=O)C=CCN(C)C		0.105 µM (active)	
C1=CCOCc2cc(ccc2OCCN2CCCC2)Nc2nccc(n2)-c2cccc(c2)OCC1		8.33 µM (active)	
Cc1ccc(C(N)=O)cc1Nc1nccc(-c2cn(C(C)C)c3cnccc23)n1		11.6 µM (active)	
CC(C)C[C@H](NC(=O)CNC(=O)c1cc(Cl)ccc1Cl)B(O)O		1.48 µM (active)	
CC(C)(C)OC(=O)Nc1ccc(-c2cc(C(=O)NCCCCCCC(=O)NO)no2)cc1		16.6 µM (active)	

Structure (SMILES)	max response	Potency	outcome
CC=C1NC(=O)[C@H]2CSSCCC=C[C@H](CC(=O)N[C@H](C(C)C)C(=O)N2)OC(=O)[C@H](C(C)C)NC1=O		0.0187 µM (active)	
Clc1cccc(-n2nnnc2NCc2ccccc2Oc2ccccn2)c1Cl			inactive
CC(C)Nc1cc(C(F)(F)F)cc2nc(NC(=O)c3cccnc3)nn12	-10.3% and 1%		
CC(C)c1cc(C(=O)N2Cc3ccc(CN4CCN(C)CC4)cc3C2)c(O)cc1O		0.935 µM (active)	
Cc1ccc(-c2ncn(-c3ccc(Nc4nccc(-c5cccc(N6CCOCC6)c5)n4)cc3)n2)cn1		0.118 µM (active)	
Cc1[nH]nc2ccc(-c3cncc(OC[C@@H](N)Cc4ccccc4)c3)cc12		2.64 µM (active) and 5.8 µM (active)	
NCC(=O)Nc1ccc(-n2nc(C(F)(F)F)cc2-c2ccc3c(ccc4ccccc43)c2)cc1	-6.6%		
CN1CC[C@@H](c2c(O)cc(O)c3c(=O)cc(-c4ccccc4Cl)oc23)[C@@H](O)C1		0.166 µM (active)	
COc1ccc(CC2SC(=O)NC2=O)cc1C(=O)NCc1ccc(C(F)(F)F)cc1 (centres undefined)		11.8 µM (active)	
CN(C)c1nc(Cc2ccc(NC(=O)c3ccc4ccccc4c3)cc2)nc(Cl)c1CC(=O)O	0.957% and -5.82%		
C[C@@H](Oc1cc(-c2cnn(C3CCNCC3)c2)cnc1N)c1c(Cl)ccc(F)c1Cl		11.8 µM (active) and 20.6 µM (active) and 23.1 µM (active)	
N#Cc1c(O)c2c(-c3ccc(-c4ccccc4O)cc3)csc2[nH]c1=O	-0.58% and 1.34%		
CCCCCN(CCC12CC3CC(CC(C3)C1)C2)C(=O)NCCCc1ccncc1	-19%		
COc1cc2c(Oc3ccc4[nH]c(C)cc4c3F)ncnc2cc1OCCCN1CCCC1		8.2 µM (active)	
Cc1cc(Nc2ncnc3ccc(-c4ccc(CNCCS(C)(=O)=O)o4)cc23)ccc1Oc1ccn2ncnc2c1		3.32 µM (active) and 23.1 µM (active)	
C[C@@]12O[C@@H](C[C@]1(O)CO)n1c3ccccc3c3c4c(c5c6ccccc6n2c5c31)CNC4=O		0.0833 µM (active)	
CC1=C(CO)C(=O)O[C@@H]([C@@H](C)[C@H]2CC[C@H]3[C@@H]4C[C@H]5O[C@]56[C@@H](O)C=CC(=O)[C@]6(C)[C@@H]4CC[C@]23C)C1		1.48 µM (active)	
